From PubChem BioAssay
Active and inactive are the calls of the source.

Tests used:
[1] = compounds binding Alexa647 anti-His antibody – biochemical, small-molecule microarray, 635 nm fluorescence, artefact control for SMM control protein annotation, primary screen (AID 1128); conditions: higher = more signal;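 note: score merges feature fluorescence with signal-to-noise for each printed compound spot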
[2] = system: Human papillomavirus type 1a E7 protein (residues 1-88); assay: HPV1a E7 small-molecule binders, primary screen, biochemical, small-molecule microarray, residues 1-88, 635 nm (AID 1129); conditions: small-molecule microarray binding, fluorescence 635 nm; higher = more signal
[3] = molecular target: Focal adhesion kinase 1 (Homo sapiens) (UniProt Q05397); assay: PTK2 protein binding on printed compound slides – biochemical, small-molecule microarray, 635/667 nm fluorescence, BSA, DTT, primary screen (AID 1130); conditions: 635 nm fluorescence, higher = more signal;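 note: composite of spot emission at 667 nm and signal to noise over triplicate slides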
[4] = system: Fibrinogen (Alexa647-labelled); assay: Alexa647-fibrinogen binding to printed small molecules – biochemical, small-molecule microarray, 635/667 nm fluorescence, artefact control for SMM control-protein annotation, profiling panel (AID 1131); conditions: fibrinogen-A647 binding fluorescence, higher = more signal;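 note: z-score merges 667 nm fluorescence with per-spot signal-to-noise over triplicate slides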
[5] = molecular target: Follistatin (Homo sapiens) (UniProt P19883); assay: FST protein binding to printed compounds – biochemical, small-molecule microarray, 635/667 nm fluorescence, primary screen (AID 1132); conditions: 635 nm fluorescence, higher = more signal
[6] = molecular target: Fibroblast growth factor 2 (Homo sapiens) (UniProt P09038); assay: basic fibroblast growth factor binding to printed compounds – biochemical, small-molecule microarray, 635/667 nm fluorescence, primary screen (AID 1133); conditions: FGF2, fluorescence 635/667, higher = more signal
[7] = JC-1 mitochondrial potential readout, lung cancer cells – cell-based, A549, JC-1 fluorescence, basal, 24 h, 100 nL, profiling panel (AID 1138); conditions: higher = more signal;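 note: A549 lung adenocarcinoma cells under basal conditions with no added stimulus; test concentration not given here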
Lefty1 = Lefty1 protein binding to printed compounds – biochemical, small-molecule microarray, 635/667 nm fluorescence, primary screen (AID 1139); conditions: fluorescence 635/667, higher = more signal
[8] = system: wheat germ agglutinin (Triticum aestivum), Alexa647-labelled; assay: Alexa647-WGA lectin binding to printed small molecules – biochemical, small-molecule microarray, 635/667 nm fluorescence, artefact control for SMM control-protein annotation, profiling panel (AID 1140); conditions: WGA-A647 binding, 635 nm fluorescence, higher = more signal;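 note: score merges 667 nm feature emission with signal to noise over triplicate slides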
[9] = molecular target: Luciferin 4-monooxygenase (Photinus pyralis) (UniProt P08659); assay: inhibition of purified Photinus pyralis luciferase – biochemical, luminescence, purified enzyme, 2006 set, primary screen (AID 1141); conditions: purified firefly luciferase, SteadyGlo luminescence, 30 min; higher = more signal, called active from +8 up or from −8 down;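 note: cell-free assay with purified firefly luciferase at 100 ng per well in PBS; test concentration not given here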
Chain of Luciferin 4-monooxygenase (Photinus pyralis) (P08659 whole entry, looked up): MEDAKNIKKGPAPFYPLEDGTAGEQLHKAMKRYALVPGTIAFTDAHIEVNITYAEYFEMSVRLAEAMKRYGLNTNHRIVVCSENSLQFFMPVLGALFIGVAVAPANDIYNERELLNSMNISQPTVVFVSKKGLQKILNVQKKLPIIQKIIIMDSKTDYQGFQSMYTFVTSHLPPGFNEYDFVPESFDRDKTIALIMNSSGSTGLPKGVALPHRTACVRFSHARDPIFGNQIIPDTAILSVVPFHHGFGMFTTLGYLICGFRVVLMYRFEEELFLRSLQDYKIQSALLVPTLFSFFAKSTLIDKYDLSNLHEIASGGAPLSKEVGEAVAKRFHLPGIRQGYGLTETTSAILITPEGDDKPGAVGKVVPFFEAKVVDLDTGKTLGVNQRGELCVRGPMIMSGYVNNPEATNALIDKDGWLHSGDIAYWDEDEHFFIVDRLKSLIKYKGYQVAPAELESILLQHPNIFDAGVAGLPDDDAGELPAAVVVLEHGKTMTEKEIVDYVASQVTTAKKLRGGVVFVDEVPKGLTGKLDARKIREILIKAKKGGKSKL

Chain of Follistatin (Homo sapiens) (P19883 whole entry, looked up): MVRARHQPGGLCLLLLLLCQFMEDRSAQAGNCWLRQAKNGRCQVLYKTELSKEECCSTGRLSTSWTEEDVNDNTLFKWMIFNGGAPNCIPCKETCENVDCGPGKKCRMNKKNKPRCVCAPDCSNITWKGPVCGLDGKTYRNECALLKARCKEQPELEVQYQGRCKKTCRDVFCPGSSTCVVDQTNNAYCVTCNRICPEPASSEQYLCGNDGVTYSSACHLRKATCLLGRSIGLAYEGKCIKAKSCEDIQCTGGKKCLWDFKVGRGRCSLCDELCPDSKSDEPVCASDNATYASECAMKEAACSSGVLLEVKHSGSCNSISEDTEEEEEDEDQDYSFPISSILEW
Chain of Focal adhesion kinase 1 (Homo sapiens) (Q05397 whole entry, looked up): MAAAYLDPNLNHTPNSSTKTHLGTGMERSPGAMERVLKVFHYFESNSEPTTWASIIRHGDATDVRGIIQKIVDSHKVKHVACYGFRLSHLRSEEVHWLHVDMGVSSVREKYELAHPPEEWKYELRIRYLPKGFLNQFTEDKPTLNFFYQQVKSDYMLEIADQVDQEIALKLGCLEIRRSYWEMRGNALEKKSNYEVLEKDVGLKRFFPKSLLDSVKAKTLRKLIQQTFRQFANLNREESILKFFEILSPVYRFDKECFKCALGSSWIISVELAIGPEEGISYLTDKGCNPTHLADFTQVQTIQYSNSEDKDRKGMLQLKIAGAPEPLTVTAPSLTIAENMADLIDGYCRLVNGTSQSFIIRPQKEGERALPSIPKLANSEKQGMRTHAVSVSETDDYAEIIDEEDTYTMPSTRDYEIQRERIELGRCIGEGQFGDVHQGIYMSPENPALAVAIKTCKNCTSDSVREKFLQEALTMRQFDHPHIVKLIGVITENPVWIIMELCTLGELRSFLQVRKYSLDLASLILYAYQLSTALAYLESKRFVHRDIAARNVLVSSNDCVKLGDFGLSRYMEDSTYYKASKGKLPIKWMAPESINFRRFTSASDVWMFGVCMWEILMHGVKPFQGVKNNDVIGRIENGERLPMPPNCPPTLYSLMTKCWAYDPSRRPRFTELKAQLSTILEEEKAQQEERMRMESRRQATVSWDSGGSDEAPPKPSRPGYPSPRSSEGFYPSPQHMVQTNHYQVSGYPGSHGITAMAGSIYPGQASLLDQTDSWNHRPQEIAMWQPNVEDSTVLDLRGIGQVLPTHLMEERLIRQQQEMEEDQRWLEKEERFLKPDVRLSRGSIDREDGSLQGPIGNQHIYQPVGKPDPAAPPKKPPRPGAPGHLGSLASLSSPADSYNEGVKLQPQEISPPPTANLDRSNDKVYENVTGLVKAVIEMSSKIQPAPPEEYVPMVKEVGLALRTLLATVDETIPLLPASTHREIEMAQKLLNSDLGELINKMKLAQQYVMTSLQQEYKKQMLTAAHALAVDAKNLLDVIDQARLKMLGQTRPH
Chain of Fibroblast growth factor 2 (Homo sapiens) (P09038 whole entry, looked up): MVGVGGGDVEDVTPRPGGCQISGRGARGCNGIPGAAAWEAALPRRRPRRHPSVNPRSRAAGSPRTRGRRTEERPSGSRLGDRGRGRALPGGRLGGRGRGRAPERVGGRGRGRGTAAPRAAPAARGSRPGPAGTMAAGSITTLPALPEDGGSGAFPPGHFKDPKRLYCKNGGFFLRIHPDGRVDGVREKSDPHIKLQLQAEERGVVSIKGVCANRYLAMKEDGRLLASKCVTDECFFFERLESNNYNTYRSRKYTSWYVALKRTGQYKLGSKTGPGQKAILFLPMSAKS

SMILES	composite z-score [1]	composite z-score [2]	composite z-score [3]	composite z-score [4]	composite z-score [5]	composite z-score [6]	z-score [7]	composite z-score (Lefty1)	composite z-score [8]	z-score [9]
COc1ccc(C(=O)Nc2ccc(CN3C(=O)[C@@]4(O[C@@H](CCn5cc([C@H](O)c6ccccc6)nn5)[C@H]([Si](C)(C)c5ccc(OC)cc5)[C@H]4C)c4ccccc43)cc2)cc1	0.848	-0.024	-0.103	0.579	0.836	-0.019	1.83	0.526	0.376	-0.753 (inactive)
C=C(CCCC)C(=O)CC[C@@H](OC(=O)c1cccnc1)c1ccc(CO)o1	1.18	1	-0.338	0.947	1.25	1.47	-0.627	1.36	0.828	-2.32 (inactive)
Cc1ccc(C(C)CC(O)C2C=CC3C(=O)N(c4ccccc4)C(=O)C3N2Nc2ccc([N+](=O)[O-])cc2)o1 (stereo not given)	0.484	1.23	0.772	0.904	1.06	0.232	-0.828	-0.0023	0.646	1.45 (inactive)
COc1ccc(C(=O)Nc2ccc(CN3C(=O)[C@@]4(O[C@@H](CC(=O)N5CCC[C@H]5CO)[C@H]([Si](C)(C)c5ccc(OC)cc5)[C@H]4C)c4ccccc43)cc2)cc1	-0.271	1.2	1.02	0.655	1.33	1.68	3.25	1.21	0.763	-2.38 (inactive)
CC(C)c1ccc(NN2C(C(O)c3cc(C(F)(F)F)cc(C(F)(F)F)c3)C=CC3C(=O)N(c4ccccc4)C(=O)C32)cc1 (stereo not given)	0.444	1.22	0.579	0.975	-0.105	-0.313	-0.731	-0.842	1.13	0.0708 (inactive)
CN1C(=O)C2C=CC(C(O)c3cc(C(F)(F)F)cc(C(F)(F)F)c3)N(N3CCCCC3)C2C1=O (stereo not given)	1.13	1.03	0.428	0.62	-0.165	-0.397	-0.0918	-0.4	0.615	-1.48 (inactive)
COc1ccc([Si](C)(C)[C@H]2[C@H](CCO)O[C@@]3(C(=O)N(Cc4ccc(N5C(=O)COc6ccccc65)cc4)c4ccccc43)[C@@H]2C)cc1	1.04	0.0091	-0.187	0.27	-0.566	-0.684	0.272	-0.072	0.484	0.0706 (inactive)
COC(=O)c1c(CC[C@@H](CO)NC(=O)N[C@H](Cn2cc(Cc3ccccc3)nn2)C(C)C)oc(C(C)=O)c1C(=O)OC	0.583	0.641	-0.0225	0.519	1.29	1.51	0.0865	1.24	0.261	-0.0001 (inactive)
CN1C(=O)C2C=CC(C(O)C3=C[C@H]4C[C@@H](C3)C4(C)C)N(Nc3ccccc3)C2C1=O (stereo not given in full)	0.274	1.19	0.608	0.816	1.18	0.0364	-0.838	0.446	0.782	-0.179 (inactive)
O=C(NCc1ccccc1)[C@@H]1c2ccccc2C(=O)N(CC23CC4CC(CC(C4)C2)C3)[C@H]1c1ccc(CO)cc1	0.153	1.19	0.0304	0.937	1.17	1.43	0.705	0.884	0.31	-0.715 (inactive)
CCCC#C[Si](O[C@H](CC)c1cn([C@H](CO)Cc2ccccc2)nn1)(C(C)C)C(C)C	0.236	0.842	0.249	0.892	0.963	0.344	0.175	0.41	0.0686	-0.453 (inactive)
O=C(NCc1ccc(F)cc1)[C@H]1C[C@H]2C(=O)N[C@@H](Cc3ccccc3)C(=O)N2[C@H]1c1ccc(O)cc1	1.53	0.526	0.063	-0.102	1.38	1.59	0.574	-0.169	-0.262	-0.568 (inactive)
N#Cc1ccc(NN2C(C(O)c3c(F)cccc3Cl)C=CC3C(=O)N(c4ccccc4)C(=O)C32)cc1 (stereo not given)	2.29	1.21	0.377	0.973	1.23	0.407	-0.36	-0.0219	0.997	-0.671 (inactive)
COc1ccc(C(=O)Nc2cccc(CN3C(=O)[C@]4(O[C@H](CCO)[C@@H]([Si](C)(C)c5ccc(OC)cc5)[C@@H]4C)c4ccccc43)c2)cc1	0.869	1.17	0.354	0.579	1.24	0.699	-1.52	1.35	0.32	0.681 (inactive)
C=CCOC(=O)[C@@H]1[C@H]2C(=O)O[C@H](c3ccccc3)[C@H](c3ccccc3)N2[C@H](c2ccc(OCCOC(=O)[C@@H]3C[C@@H]4C(=O)N5CCC[C@H]5C(=O)N4[C@@H]3c3ccc(O)cc3)cc2)[C@@]12C(=O)Nc1ccc(I)cc12	0.426	1.19	0.928	0.837	1.29	1.2	-1.58	0.793	0.635	-0.291 (inactive)
[N-]=[N+]=Nc1ccccc1C[C@@]1(C(=O)NCCN2CCOCC2)N=C(c2ccc(OCCCO)cc2)O[C@@H]1c1ccccc1	0.76	1.26	0.85	1.03	1.3	1.19	0.662	0.7	0.823	-1.7 (inactive)
C=CCNC(=O)[C@H]1[C@@H]2C(=O)O[C@@H](c3ccccc3)[C@@H](c3ccccc3)N2[C@@H](c2ccc(OCCO)cc2)[C@]12C(=O)Nc1ccc(C#CC3=CCCCC3)cc12	0.354	1.09	-0.544	0.957	1.26	0.553	-0.801	0.937	0.494	0.098 (inactive)
Cc1ccc(S[C@]2(C(=O)NCC(C)C)CC(=O)N(Cc3cc(C(F)(F)F)cc(C(F)(F)F)c3)[C@@H]2c2ccc(CO)cc2I)cc1	-0.316	-1.08	-0.55	-0.819	-1.59	-1.1	-0.553	-2.21	-0.192	0.328 (inactive)
CC(C)(C)OC(=O)CC[C@@]1(C(=O)NCC(O)CO)N=C(c2ccc(OCCCO)cc2)O[C@@H]1c1ccccc1N=[N+]=[N-] (stereo not given in full)	2.37	0.818	0.94	0.985	1.43	0.692	1.18	-0.0052	0.96	-10.6 (active)
CC1CC/C=C\[C@H]2OC34C=CCN(c5ccc(Cl)cc5)C(=O)[C@H]3N(CCO)C(=O)[C@]4(C)C2C(=O)O1 (stereo not given in full)	3.56	-0.0955	1.67	-1.84	-0.338	-0.492	-0.259	-0.49	0.811	0.259 (inactive)
[N-]=[N+]=NCc1ccccc1[C@@H]1OC(c2ccc(OCCCO)cc2)=N[C@]1(CCS(=O)(=O)c1ccccc1)C(=O)NCCN1CCOCC1	1.68	1.29	0.261	1.03	1.43	0.913	0.721	0.684	1.31	-2.52 (inactive)
COc1ccc(C(O)C2C=CC3C(=O)N(c4ccccc4)C(=O)C3N2Nc2ccc(C(C)C)cc2)cc1OCc1ccccc1 (stereo not given)	0.893	1.17	-0.149	0.973	1.22	0.254	-0.182	0.094	1.22	-1.96 (inactive)
COCCCN1C(=O)[C@@]2(c3ccc([N+](=O)[O-])cc3)CC(=O)N(C3CCCCC3)[C@@H]2c2ccc(CO)cc21	0.245	-0.62	-0.101	-0.538	1.14	0.594	-0.39	0.655	-0.0848	-0.302 (inactive)
C=CCNC(=O)[C@@H]1[C@H]2C(=O)O[C@H](c3ccccc3)[C@H](c3ccccc3)N2[C@H](c2ccc(OCCO)cc2)[C@@]12C(=O)Nc1ccc(C#Cc3ccc(OC)cc3)cc12	0.785	1.18	0.452	0.798	1.42	0.989	-1.87	1.57	1.17	-0.398 (inactive)
COCCOC(=O)N1C(=O)[C@@]2(c3cc(C#Cc4ccc(OC)cc4)ccc31)[C@H](C(=O)N1CCCCCCC1)[C@H]1C(=O)O[C@H](c3ccccc3)[C@H](c3ccccc3)N1[C@@H]2c1ccc(OCCO)cc1	0.885	0.94	0.409	0.905	1.58	2.1	-0.951	1.36	1.32	-2.56 (inactive)
C=CCC(OC(C)=O)[C@@H]1[C@@H](N(Cc2ccc(-c3ccccc3)cc2)C(=O)Cc2ccc(F)cc2)c2cc(OCCCO)ccc2N1C(=O)c1ccc(-c2ccccc2)cc1 (stereo not given in full)	-0.414	-1.03	-0.0744	0.259	0.267	-0.297	0.796	-0.0123	-0.217	1.03 (inactive)
CC(=O)n1cc(C(O)C2C=CC3C(=O)N(C)C(=O)C3N2Nc2ccccc2)c2ccccc21 (stereo not given)	1.88	1.11	0.214	0.898	1.12	0.607	-0.0732	0.859	0.809	0.376 (inactive)
C=CC[C@@]1(C(=O)N(C)C)N=C(c2ccc(OCCCO)cc2)O[C@@H]1c1ccccc1N=[N+]=[N-]	3.01	1.22	0.489	0.776	1.28	0.26	0.857	0.406	1.33	-9.07 (active)
O=C(O)[C@@]1(CCS(=O)(=O)c2ccccc2)COC(c2ccc(OCCCO)cc2)=N1	-0.777	-0.0191	-0.283	-1.2	0.0153	-0.23	-0.487	-1.34	-0.0996	0.299 (inactive)
